Screen size: about 87,000 compounds; about 360 (0.41%) were called active. The sample as a whole holds a higher share of actives than the screen did. Values without a mark were called inactive. Rule as the data show it: active = cytotoxicity above about 50%; inactive = the rest.
Assay: HT1080 cell viability loss – fluorescence readout (AID 620);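 also: cells exposed to compound overnight then 4 h with Alamar Blue; 0% = vehicle DMSO and 100% = killing control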
Settings: at 10 µM, hits give high values

Compared with `CCCC[C@@H]1C[C@H]1C(NC(=O)c1ccc(C(F)(F)F)cc1)c1ccc(C(=O)OC)cc1` (stereo partly drawn), `CCCCNC(=O)c1ccc2c(c1)N(CC)C(=O)c1ccccc1S2(=O)=O` is higher in cytotoxicity: -11.3% for the first, -4.4% for the second.

Compared with `CCn1cc(C(=O)O)c(=O)c2cnc(N3CCN(C(=O)Nc4cccc5ccccc45)CC3)nc21`, `CCCN(C(=O)Cn1ncc2c(=O)oc3ccccc3c21)c1cccc(C)c1` is lower in cytotoxicity: -1.8% for the first, -2.3% for the second.

Going from `CC(=O)N1CCN(Cc2ccc(Br)s2)CC1` to `CS(=O)(=O)N(CC(=O)N1CCN(c2ccccc2)CC1)C1CCCCC1`, the cytotoxicity falls from -4.4% to -5.1%.

First: Cc1[nH]c(=O)[nH]c(=O)c1S(=O)(=O)N1c2ccc(F)cc2CCC1C (stereo not drawn)
Second: COc1ccccc1N(CC(=O)NC1CCCCC1)S(C)(=O)=O
The cytotoxicity of the first is higher: -0.4% for the first, -0.7% for the second.

First: O=C(CN(c1ccccc1F)S(=O)(=O)c1ccccc1)NC1CCCCCC1
Second: CCCNC(=O)C1CN(S(=O)(=O)c2ccccc2)CCN1S(=O)(=O)c1ccccc1 (stereo not drawn)
The cytotoxicity of the first is lower: -8.6% for the first, 3.1% for the second.

Compared with `Fc1ccc(-c2nnc(CN3CCN(c4ncc(C(F)(F)F)cc4Cl)CC3)o2)cc1`, `Fc1ccc(N2CCN(c3nc(-c4ccco4)cc(C(F)(F)F)n3)CC2)cc1` is lower in cytotoxicity: -2.5% for the first, -8.6% for the second.

Compared with `CCCCCc1ccc(-c2ccc(=O)[nH]n2)cc1`, `CCCCc1ccc(-c2nc(N)n[nH]2)cc1` is lower in cytotoxicity: 15.3% for the first, 5.5% for the second.

First: CCCn1c(=O)c2ccccc2n2c(SCC(=O)c3cc(C)n(CC4CCCO4)c3C)nnc12 (stereo not drawn)
Second: Cn1c(Cn2nnc3ccccc32)nnc1SCC(=O)NCc1ccc2c(c1)OCO2
The cytotoxicity of the first is higher: 6.6% for the first, -4.4% for the second.

Compared with `COc1ccc2[nH]cc(C(=O)N3CCCCC3)c(=O)c2c1`, `CCc1ccc2[nH]cc(C(=O)N3CCCCCC3)c(=O)c2c1` is lower in cytotoxicity: -0.4% for the first, -11% for the second.

First: FC(F)(F)c1cc(-c2ccco2)nc(-n2cnc3ccccc32)n1
Second: FC(F)(F)c1cc(-c2ccco2)nc(-n2nnc3ccccc32)n1
The cytotoxicity of the first is lower: -14.2% for the first, -10.9% for the second.

First: CSc1nc(NCC(C)C)nc(N2CCOCC2)n1
Second: CCn1ncc(C2=NOC(C(=O)NCC(C)C)C2)c1C (stereo not drawn)
The cytotoxicity of the first is lower: 1% for the first, 1.4% for the second.

First: CC(=O)NC1=NN(C(C)=O)C2(CCCCC2)S1
Second: CCCC1(C)SC(NC(C)=O)=NN1C(C)=O (stereo not drawn)
The cytotoxicity of the first is higher: 0.7% for the first, -1.8% for the second.

First: COc1ccc(C(=O)CSc2nc(SC)ns2)cc1OC
Second: COc1cc(NC(=O)COc2ccc(F)cc2)nc(OC)n1
The cytotoxicity of the first is higher: 7.5% for the first, 5% for the second.

First: O=C(Nc1ccc(-c2nc3ccc(NC(=O)c4cccs4)cc3[nH]2)cc1)c1cccs1
Second: O=C(Nc1ccc2nc(-c3cccs3)[nH]c2c1)c1cccs1
The cytotoxicity of the first is lower: 16.4% for the first, 17% for the second.

First: COc1ccc(C(=O)SC2=NCCS2)cc1
Second: CCOCc1nnc(NC(=O)c2ccc(OC)cc2)s1
The cytotoxicity of the first is lower: -11.1% for the first, 7.7% for the second.

Going from `Cc1cc(C)n(-c2c(F)c(F)c(CO)c(F)c2F)n1` to `Cc1ccc2c(C)c(C(=O)Nc3nnc(C)s3)oc2c1`, the cytotoxicity rises from -14.3% to 1.1%.

First: CCn1ncc(C2=NOC(C(=O)Nc3ccc(C)cc3)C2)c1C (stereo not drawn)
Second: CCn1ncc(C2=NOC(C(=O)NCc3ccc(OC)cc3)C2)c1C (stereo not drawn)
The cytotoxicity of the first is higher: 7.8% for the first, 2% for the second.

Compared with `CCn1ncc(C2=NOC(C(=O)NCCc3ccccc3)C2)c1C` (stereo not drawn), `CCc1ccccc1NC(=O)CN(C)Cc1nc(N)nc(Nc2ccccc2C)n1` is lower in cytotoxicity: 4.4% for the first, -1% for the second.

Compared with `Cc1ccc(C)c(NC2=NC3(CCCCC3)N=C(N)N2)c1`, `Cc1cc(NC(=O)c2ccco2)ccc1-n1cnnn1` is lower in cytotoxicity: 4.3% for the first, -8.1% for the second.

Going from `COC(=O)C(NC(=O)c1ccco1)(Nc1nc(C2CC2)cs1)C(F)(F)F` (stereo not drawn) to `O=C(Nc1nnc(C(F)(F)F)s1)c1cccnc1`, the cytotoxicity rises from 1.9% to 24%.

Compared with `CO/N=C/NC(=O)Cc1cn(-c2ncc(C(F)(F)F)cc2Cl)c2ccccc12`, `Cc1c(C(=O)Nc2ccc(-n3cnnn3)cc2)oc2ccccc12` is higher in cytotoxicity: 7.8% for the first, 26.2% for the second.

`COC(=O)c1sc(NC(=O)c2oc3ccccc3c2C)nc1C` showed a cytotoxicity of -14.4%.

For `CCCCCCc1ccc(-c2ncc(N)cn2)cc1`, the cytotoxicity was 97.1% (active).
With `O=C(c1c[nH]c2ccc(F)cc2c1=O)N1CCCCCC1` the cytotoxicity was 67.1% (active).
In the case of `Cc1nc2ccccc2n1-c1nc(-c2ccco2)cc(C(F)(F)F)n1`, the cytotoxicity is reported as 65.2% (active).
In the case of `CC(=O)NC1=NN(C(C)=O)C(C)(c2cccs2)S1` (stereo not drawn), the cytotoxicity is reported as 65.3% (active).
For `O=C(Nc1ccc2nc(-c3ccccc3)[nH]c2c1)c1cccs1`, the cytotoxicity was 56.7% (active).
For `CCn1ncc(C2=NOC(C(=O)NCc3ccccc3)C2)c1C` (stereo not drawn), the cytotoxicity was 53.9% (active).
In the case of `CCn1ncc(C2=NOC(C(=O)NCc3ccc(Cl)cc3)C2)c1C` (stereo not drawn), the cytotoxicity is reported as 71.2% (active).
In the case of `COc1ccc(C(=O)Nc2nnc(C(F)(F)F)s2)cc1`, the cytotoxicity is reported as 66.8% (active).
For `Cc1cc(NC(=O)c2oc3ccccc3c2C)ccc1-n1cnnn1`, the cytotoxicity was 75.3% (active).
For `Cc1c(C(=O)Nc2nnc(C(F)(F)F)s2)oc2ccccc12`, the cytotoxicity was 82.5% (active).

From PubChem BioAssay AID620 (Sanford-Burnham Center for Chemical Genomics, 2007)
